Among all 53,000 sequences or so, about 3,700 (7%) were called active.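 How the source made its calls: active means gene knockdowns whose robust z-score for IL-1 alpha signal is at least 2 or at most -2, so actives lie on both sides; inactive means the rest.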 The sample as a whole holds a higher share of actives than the screen did.
test: Components of the Cytosolic LPS Sensing Pathway: Gene Identification via Genome-wide siRNA Screen; settings: RAW264.7 macrophages, IL-1a HTRF, actives lie on both sides, screened at 100 nM (by protocol), cells primed 5 h with Pam3CSK4 first;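 further: robust z of the log signal after scaling to non-targeting control siRNA wells of the plate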
In short: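 IL-1a HTRF of supernatants after 24 hour LipidA transfection of Pam3CSK4-primed (5 hours) RAW264.7 cells, 48h post-siRNA transfection (100 nM). Scores: percent of plate negative-control median, then log-based robust z-score.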

| Sequence | z-score |
| --- | --- |
| GCACUAGCAGACUAGGUGATT against Zbtb26 | -2.07 (active) |
| GGCACUCCUGAUGUUCUCUTT against Cyb561d2 | -2.96 (active) |
| GCCCACGUAUUUGUCUGCUTT against Sprn | -2.58 (active) |
| GGAUGAGGAUGGCUAUAAGTT against Zc3h10 | 0.585 (inactive) |
| CCGUAUUAGAAAGUAGAUATT against Arpp19 | 2.01 (active) |
| GGAGUAACAACACAACAUUTT against Mab21l1 | 1.43 (inactive) |
| CCCUAUAAGCAACUUAUGCTT against Tor1aip1 | -0.115 (inactive) |
| GGUCAUCGUGUGCAACCUCTT against Zcchc3 | -3.24 (active) |
| CCGAAAAGUGUGGCGAGAATT against Arid3c | -0.285 (inactive) |
| GGUUUUCCCACAUGUCAGATT against Zmat5 | 0.805 (inactive) |
| GGGAAGCAACAUGAUUAAATT against Kat7 | 0.669 (inactive) |
| GGUGCAAUCAGCUUUCCACTT against Olfr1336 | 2.26 (active) |
| GGUUGAACAUAAGCACAAUTT against Cdkn2aip | -0.42 (inactive) |
| GGAGAAAGGUGGUUUGGUATT against Sap30bp | -2.85 (active) |
| GGACAAAUGAACAUGCUGATT against Edn2 | -2.26 (active) |
| GGGCAUUGGCAAGAAAAAGTT against Ahdc1 | -0.543 (inactive) |
| GGAAACCUACCGUUACCUATT against Kcnj5 | -0.181 (inactive) |
| GGAAGACAUAAUAAUAGAGTT against Rad17 | -1.39 (inactive) |
| GGAACAAAUCCUGGAACUGTT against Zfp449 | 1.15 (inactive) |
| UGUACUGAUACAUACUUCCTT against Olfr1249 | -0.487 (inactive) |
| GGUUGUAGGAGAGGAAGCCTT against Apobr | -0.572 (inactive) |
| GGAGUCCCAGGACAUGAAATT against Pou5f1 | 0.333 (inactive) |

| Sequence | z-score |
| --- | --- |
| GGCUGUCUUCUGAUCAAUUTT against Adamts3 | 2.42 (active) |
| GCUGAAUGGAAGGAAGUUGTT against Wdr83os | -1.32 (inactive) |
| CGAAAAGGUGUGGCCAUCATT against Eif4a3 | -0.664 (inactive) |
| CCGUCUUCUGCUGUGGAACTT against Ctrc | 2.6 (active) |
| GCUGUGGACGGACUCUAUATT against Dhodh | 0.00503 (inactive) |
| GGCAACAAAAAAAUCCCAATT against Cd160 | -0.647 (inactive) |
| CGGCACUGACUUAUUGUUCTT against Olfr574 | 0.886 (inactive) |
| CGGAGUAAACAAUACAGUCTT against Gnmt | 2.26 (active) |
| CCUAUCAAACUGACUUCAUTT against Castor2 | 0.309 (inactive) |
| GGGAGAUUGCAUUUGGAGCTT against Olfr678 | 0.317 (inactive) |
| GGAUGAUUGCUGACGUGGATT against Bax | 0.299 (inactive) |
| GGAGAAAUUCGACUGAAAATT against Pcdhb13 | 3.47 (active) |
| GGCCAGACAUGUUGAAGAATT against Ssna1 | -2.42 (active) |
| GCGAAGUCAUCAAAUUUUCTT against Abcb11 | 0.622 (inactive) |
| GUACGGCAACAUGACCCAGTT against Cd74 | 0.385 (inactive) |
| GGUCAAAGAUGCUAUAAAATT against Olfr993 | -0.843 (inactive) |
| GCUGCGUAGAACCAUAUGCTT against Cst9 | -0.802 (inactive) |
| GCAUUACUUGAGCAAAACATT against Zfp654 | -0.854 (inactive) |
| GCCCUUUGGAAGAAUACUCTT against Golt1b | -1.12 (inactive) |
| GCUUGAUCGCUUUCAACUCTT against Coro7 | 0.734 (inactive) |
| GCGUAAAUCUCCACACUACTT against Vmn1r54 | -1.57 (inactive) |
| CCAAACUUACAAAUAUGCGTT against Sgpp1 | 1.35 (inactive) |

| Sequence | z-score |
| --- | --- |
| GGAAGAUGAUUAUGAAGAUTT against Apc | -0.143 (inactive) |
| GGCAGGCAACCAAUCAAAUTT against Npepps | 1.29 (inactive) |
| GGCGAUGGAAAGACUGCACTT against Hus1b | 0.311 (inactive) |
| GGAUCUGGUGACAAACGUATT against Cabyr | 2.04 (active) |
| GGGUUCAGAGGUCAUCAACTT against Lin37 | -1.95 (inactive) |
| GGACAUUCUUUAAGAAGAUTT against Tjp3 | -0.584 (inactive) |
| GGCUUUGGAAUGAGAGCUUTT against Dynlrb1 | -2.07 (active) |
| GGGAUCAUCUCUUUUGCUGTT against Olfr720 | -1.33 (inactive) |
| GGAUUGGUUCAUGACCUGATT against Trim52 | -0.814 (inactive) |
| GGAUAACCGUAUUAAUUUCTT against Gm2a | 0.709 (inactive) |
| GGGAGAAGCAAUUUUUAACTT against Gpr34 | 0.132 (inactive) |
| GGCAAGAAAAACACUUUAUTT against Parp3 | 1.85 (inactive) |
| GCAUUGUUUUUCUAUUCAGTT against Cfhr1 | 0.531 (inactive) |
| GCUAGUCUACCCAAGUGACTT against Dennd6b | 4.35 (active) |
| GGAAGGAACCGUUCUAUAATT against Serpinc1 | 0.221 (inactive) |
| CCAACAUCCUUAAGCGGCUTT against Lonp1 | -0.161 (inactive) |
| GGGCGAACAGGACAAUUAUTT against Med22 | -0.421 (inactive) |
| GGAAUUGUCUAACAGGCUGTT against Hoxd12 | -0.025 (inactive) |
| GGAAGACCUAAACAACGGCTT against Dusp10 | -1.55 (inactive) |
| CCUCUCCAACAACCAACUATT against Lrrc47 | -0.27 (inactive) |
| GGACCUAAAGAUAAUAAGUTT against Pex3 | -0.481 (inactive) |
| GCUUAUUCCCAGGAGACCATT against Dmrtc2 | -0.764 (inactive) |

| Sequence | z-score |
| --- | --- |
| GGGAGAAACGCAUCUUAUCTT against Ngly1 | 2.38 (active) |
| CCCAGUGGUUUUAAAGCAUTT against Commd3 | -1.64 (inactive) |
| GGCAGAAAAGAUAGCAUCUTT against Cops4 | 0.413 (inactive) |
| CGCUAUGAAACCUCACUAATT against E2f1 | -0.598 (inactive) |
| GGAGUUCAUUCUGGAUAUCTT against Matn2 | 1.24 (inactive) |
| GGCUGUUUUCUAUCCUAGGTT against Cd207 | -2.82 (active) |
| CCAAAACUAGGAAGAAACATT against Olfr716 | -2.3 (active) |
| GGCAGACAACGUGUCACCUTT against Aldh1a3 | -0.883 (inactive) |
| GGGAGAUAUCUUCUCAGUATT against Psmb11 | 1.5 (inactive) |
| GGGCCAAGGAAGAACUUCATT against Clec12a | -0.655 (inactive) |
| GGUGAAACUAAAAAUGGUCTT against Egfl6 | -1.07 (inactive) |
| GAAUAUGUGGCUCUGGGUCTT against G6pc3 | -0.414 (inactive) |
| CCACAUGUUUGUCUCAAAATT against Gskip | 1.28 (inactive) |
| GGAUGACGUAAUUGACGGCTT against Cyp19a1 | 0.0212 (inactive) |
| GGCACACCUUUUGUUAGUGTT against Ywhag | -1.94 (inactive) |
| AUUCGGGAAAAUUUUAGACTT against Rbfox3 | -0.171 (inactive) |
| GGGCCAACUCAAAACAAAATT against Wdr37 | -0.74 (inactive) |
| GGGCCUUUAGUCCUCAAAGTT against Psmg3 | 0.387 (inactive) |
| GGAACAUUUUGGAAAAGACTT against 1300017J02Rik | -0.0855 (inactive) |
| GCGGCUCCAUCAGAAAAUGTT against Htatip2 | 0.526 (inactive) |
| GCAACAUGUAGGCAACAUCTT against Tmx2 | -0.179 (inactive) |
| GGGAAAGGGUUUUUUAUUCTT against Slc1a1 | -0.177 (inactive) |

| Sequence | z-score |
| --- | --- |
| GGUAAGCUCCAAUUAUGCCTT against Ubr3 | 0.0463 (inactive) |
| GGAAAACACAGCUACGGAATT against Ak5 | 2.21 (active) |
| GGAGACUGUGAUUGAGAUGTT against Rnf181 | -0.401 (inactive) |
| GAUCUGGCUGCUUCUUACCTT against Porcn | -0.623 (inactive) |
| GGACAAUACGGAGAAAGAUTT against Mdfic | -0.522 (inactive) |
| GGCCAUUAACAGCAGUCUGTT against Kifc5b | -1.71 (inactive) |
| GGUGAAGAUUGAGAAGGAGTT against Aifm3 | -2.05 (active) |
| GGUAAUGCUGUGGAGUCUUTT against Wdr53 | -2.59 (active) |
| CCUAUUUGUAGGUGAUGUUTT against B3gnt7 | -0.445 (inactive) |
| GGUAUAUAGGGCUGUGGCUTT against Pigs | -0.822 (inactive) |
| GCAGGAAGUAAAAUCUCUUTT against Tmem183a | 0.707 (inactive) |
| GGAGAAGCUAUGGUAUUACTT against Apc2 | -0.798 (inactive) |
| GGUUAUUCUGGCUAUGGGCTT against Taf15 | -2.22 (active) |
| GGACGUAGCUAUGGAGGAUTT against 1810009A15Rik | -1.83 (inactive) |
| GGCUUAAGGUGAGAUAUUCTT against Sp9 | -0.524 (inactive) |
| GCCUAAGAUCUGGACCUAATT against Timm44 | -0.35 (inactive) |
| GGCCAGUGGAGGAAUAUGATT against 1300017J02Rik | -0.383 (inactive) |
| GCUACGGACCAUGUUCAAGTT against Nxpe4 | 2.93 (active) |
| GCUGGAGAUGAUUGUCUGATT against Psmd8 | -1.22 (inactive) |
| CGUGUGGUGUUGGUAUCAGTT against Spaca1 | 0.853 (inactive) |

From PubChem BioAssay AID1508600 (Functional Genomics Laboratory (NCATS/FGL), 2020)
